This is an account of results in PubChem BioAssay (NCI).

Assay in all cases: NCI-60 one-dose screen, 48 h (100 = growth as untreated, 0 = no growth, -100 = all killed)
What all share (conditions): 10 µM unless noted

Experiment [1] has as its system SR leukemia.
Experiment [2] deals with RPMI-8226 leukemia.
Experiment [3] has as its system OVCAR-8 ovarian.
Experiment [4] concerns OVCAR-5 ovarian.
Experiment [5] concerns OVCAR-4 ovarian.
Experiment [6] relates to SK-OV-3 ovarian.
In experiment [7] the test system is IGROV1 ovarian.
Experiment [8] relates to OVCAR-3 ovarian.
Experiment [9] has as its system NCI/ADR-RES ovarian.
The test system of experiment [10] is HS 578T breast.

The structures appear in SMILES notation. Several values for one entry are separate records, joined by “and”; a condition that tells them apart may be missing. Equal entries are not always repeated. About 83,000 compounds went through this panel and 20% of them were active in at least one assay; those are over-represented in the sample as a whole.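 Activity criterion: percent growth below 10, measured after cells in 96-well plates were exposed to a single compound concentration for 48 hours.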 Activity calls are given as the source filed them.

As to `COc1c(O)c(O)cc2c3c(oc12)CC(c1ccc2c(c1)OCO2)CC3=O` (stereo not given), the growth in [1] was 45.2% (inactive); in experiment [2] it was 62.5% (inactive); in experiment [3] it was 63% (inactive); in [4] it was 116% (inactive); in [5], 80.5% (inactive); in experiment [6] it was 90.1% (inactive). Also, the growth is 54.5% (inactive) in [7], 63.8% (inactive) in experiment [8] and 67% (inactive) in experiment [9].

As for `COCCOc1cc2ncnc(N3CCN(S(=O)(=O)c4ccccc4Cl)CC3)c2cc1OCCOC`, the growth in [1] was 22% (inactive); in experiment [2], 82.5% (inactive); in experiment [3], 93.9% (inactive); in [4], 102% (inactive); in [5] it was 102% (inactive); in [6], 104% (inactive). Besides, the growth is 89.7% (inactive) in experiment [7], 91.5% (inactive) in [8], 93.5% (inactive) in experiment [10] and 66.9% (inactive) in [9].

For the molecule `N#C/C(=C\c1ccc(Br)cc1)n1nnc2c(F)cccc21`, the growth is 23.1% (inactive) in [1]; -20.2% (active) in [2]; 7.76% (active) in experiment [3]; 1.16% (active) in experiment [4]; 14.1% (inactive) in experiment [5]; 40.7% (inactive) in experiment [6]. In addition, the values for the growth in experiment [7], in [8] and in experiment [9] were -24.3% (active), -51.1% (active) and 2.56% (active), respectively.

On to `CC/C(=C(/c1ccc(Cl)cc1)c1ccc(OCCN2CCOCC2)cc1)c1ccccc1`, for which the growth was 85.1% (inactive) in experiment [1]; 80.3% (inactive) in experiment [2]; 91.6% (inactive) in [3]; 100% (inactive) in experiment [4]; 100% (inactive) in experiment [5]; 116% (inactive) in [6]. Moreover, the growth was 108% (inactive) in experiment [7], 96% (inactive) in experiment [8], 99.2% (inactive) in experiment [10] and 103% (inactive) in experiment [9].

Regarding `C=C1CCC2C3(C)COC(c4ccc(NC(C)=O)cc4)OC3CCC2(C)C1C/C=C1/C(=O)OCC1O` (stereo not given), the growth is 25.2% (inactive) in [1]; 6.14% (active) in [2]; 44.7% (inactive) in experiment [3]; 74.9% (inactive) in experiment [4]; 23.7% (inactive) in experiment [5]; 79.6% (inactive) in experiment [6]. Moreover, the growth in experiment [7] is 84.4% (inactive); in experiment [8], 76.2% (inactive); in experiment [10] it was 54% (inactive); in experiment [9] it was 36.1% (inactive).

As to `COc1ccc(C(=O)c2ccc(OC)c(OC)c2OC)cc1`, the growth was 43.5% (inactive) and 8.36% (active) in experiment [1]; 35.3% (inactive) and 27.4% (inactive) in experiment [2]; 41.8% (inactive) and 47.4% (inactive) in experiment [3]; 83.1% (inactive) and 49.9% (inactive) in experiment [4]; 82.8% (inactive) and 42.8% (inactive) in experiment [5]; 18% (inactive) and 3.38% (active) in [6]. Also, the growth in [7] is 25.7% (inactive) and 11.9% (inactive); in experiment [8], -22.8% (active) and -39.4% (active); in [10], -9.55% (active) and -14.2% (active); in [9], 18.5% (inactive) and -13.9% (active).

Take `O=C1CCc2c(sc3[nH]c(=S)n(Cc4ccc(Cl)cc4)c(=O)c23)C1`: the growth in experiment [1] was 17.9% (inactive); in experiment [2] it was -25.5% (active); in experiment [3], 7.83% (active); in experiment [4], 11.7% (inactive); in experiment [5], 12.4% (inactive); in [6], -10.1% (active). Further, the growth in [7] is 23.3% (inactive); in [8], 6.66% (active); in experiment [10], 5.06% (active); in [9], -0.97% (active).

Take `O=[N+]([O-])c1ccc2[nH]c3nccc(NCc4cccc(Cl)c4)c3c2c1`: the growth is 50.5% (inactive) in experiment [1]; 82.9% (inactive) in experiment [2]; 37.5% (inactive) in experiment [3]; 86.3% (inactive) in [4]; -35% (active) in [5]; 91.9% (inactive) in [6]. The growth in [7] was 93.1% (inactive); in [8], 49.8% (inactive); in experiment [10], 17.5% (inactive); in experiment [9], 64.4% (inactive).

For `O=[N+]([O-])c1ccc(S(=O)Cc2ccccc2)c([N+](=O)[O-])c1` (stereo not given), the growth in [1] is 1.64% (active) and -8.84% (active); in [2], 72.8% (inactive) and 27.5% (inactive); in [3], 45.8% (inactive) and 94.9% (inactive); in experiment [4], 82.4% (inactive) and 93.3% (inactive); in [5] it was 59.7% (inactive) and 1.6% (active); in [6], 104% (inactive) and 109% (inactive). The growth in experiment [7] is 89.9% (inactive) and 106% (inactive); in [8] it was 13.9% (inactive) and -74.6% (active); in experiment [9], 90.9% (inactive) and 90.6% (inactive).

For the molecule `CC(=O)OC[C@]12CCC(C)(C)C=C1[C@H]1CC[C@@H]3[C@@]4(C)CCCNC(C)(C)[C@@H]4CC[C@@]3(C)[C@]1(C)CC2`, the growth was 13.7% (inactive) in [1]; -4.32% (active) in [2]; 71.9% (inactive) in experiment [3]; 96.7% (inactive) in experiment [4]; 41.8% (inactive) in experiment [5]; 90.5% (inactive) in experiment [6]. The results for the growth in [7], in experiment [10] and in experiment [9] were 43.6% (inactive), 92.5% (inactive) and 104% (inactive), respectively.

For `O=C1OCC2=C1C(c1cccc(C(F)(F)F)c1)c1cc3c(cc1N2CCO)OCCO3` (stereo not given), the growth in experiment [1] is 13.3% (inactive); in experiment [2], 22.2% (inactive); in experiment [3], 11.4% (inactive); in experiment [4], 45.9% (inactive); in [5], 66.3% (inactive); in [6] it was 16.1% (inactive). Further, the growth in [7] was 38% (inactive); in [8], -4.23% (active); in experiment [9] it was 22.2% (inactive).
